HT1080-NT tox = kills 2HG-producing HT-1080-NT fibrosarcoma cells; HT-1080-NT fibrosarcoma viability, CellTiter-Glo ATP luminescence, 48 h; Potency, µM (series often up to 46.1 µM), usual class: cytotoxic; 360,000 compounds, 1.6% hits;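 note: NT is the 2HG producing partner of a matched IDH1 knockdown line; nearly all actives have a fitted effect of over 55% in size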
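Fibrosarcoma NT cells, 750 per well in 5% FBS RPMI, were exposed to compound for 48 hours. Viability: CellTiter-Glo luminescence.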
MCF10A rereplic = inducers of DNA re-replication in MCF 10A breast cells; MCF 10A DNA re-replication, Hoechst nuclear intensity, 48 h; 350,000 compounds, 2.9% hits; Potency, µM (titrated, usually from 46.1 µM), hits mostly activators; AID 624296; note: nearly all actives have a fitted effect of over 50% in size
KB-V1 cytotox = kills drug-selected multidrug resistant KB-V1 cells. KB-V1 MDR cells viability, CellTiter-Glo, 72 h. Potency, µM (doses to about 46.1 µM), most hits filed as cytotoxic. 400,000 compounds, 3.4% hits. AID 1347076; note: nearly all actives have a fitted effect of over 60% in size
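qHTS viability screen in drug-selected KB-V1 MDR cells: 72 h compound treatment at 37 degrees C, ATP luminescence end point.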
SW480 rereplic = induces DNA re-replication in SW480 colon adenocarcinoma cells | SW480 DNA re-replication, Hoechst DNA content imaging, 48 h | Potency, µM (titrated, usually from 46.1 µM), hits mostly activators | 340,000 compounds, 1.8% hits; note: nearly all actives have a fitted effect of over 55% in size
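SW480 cells exposed to compounds for 48 hr at 37 C, 5% CO2, then Hoechst-stained 40 min. Nuclear DNA content imaged by fluorescence scanning (405 nm excitation, 500-530 nm emission); re-replication scored as increased high-intensity nuclei.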
HT1080 IDH1KD tx = kills HT-1080 cells with IDH1 knockdown; HT-1080 IDH1 knockdown viability, ATP luminescence, 48 h; Potency, µM (doses to about 46.1 µM), most hits filed as cytotoxic; 360,000 compounds, 2% hits; AID 686971
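Cytotoxicity counter-line: IDH1KD HT-1080, 48 h, CellTiter-Glo. Curves classed by r2, magnitude and activity.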
KB-3-1 tox = kills parental KB-3-1 adenocarcinoma cells | Potency, µM (titrated, usually from 46.1 µM), hits mostly cytotoxic | KB-3-1 viability, CellTiter-Glo ATP luminescence, 72 h | 400,000 compounds, 1.4% hits | AID 1347075; note: nearly all actives have a fitted effect of over 60% in size
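Using CellTiter-Glo luminescence, growth of non-resistant KB-3-1 adenocarcinoma cells is assessed 72 h after pin-tool compound addition at 37 °C. Normalized responses across the concentration series yield fitted curves.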
Large screens that a line does not name were inactive; ! = not confirmed by another sample. Hits are enriched below; roughly 7.9% of the tested compounds scored in any of these assays. Calls come from the whole dose curve; as a rule, active = well fitted curve in the direction sought with a large enough effect; inconclusive = small, poorly fitted or top-dose-only effect, or another doubt; inactive = no such curve, though single readings can be large; an effect the other way counts as inactive or inconclusive.

COCCNC(=O)/C(C#N)=C/C=C/c1ccccc1[N+](=O)[O-]	HT1080-NT tox inconclusive, MCF10A rereplic 15µM, KB-V1 cytotox inconclusive, HT1080 IDH1KD tx inconclusive
O=C(CC1CCCCC1)NCCS(=O)(=O)N1CCN(c2ccccc2)CC1	none
O=C(N/N=C/c1cccnc1)c1ccc([N+](=O)[O-])cc1	none
Fc1ccc(N2CCN(c3nc4ccccc4c4nc(-c5ccccc5)nn34)CC2)cc1	KB-V1 cytotox inconclusive (no result: HT1080-NT tox, MCF10A rereplic, SW480 rereplic, HT1080 IDH1KD tx)
CCCC(=O)Nc1nn(CC(C)C)c2nc3cc(C)ccc3cc12	MCF10A rereplic inconclusive
COc1ccc(OCCn2c(NC(=O)c3ccco3)nc3ccccc32)cc1	HT1080-NT tox inconclusive, MCF10A rereplic 12µM, SW480 rereplic 4.1µM, HT1080 IDH1KD tx inconclusive
CCC(C(=O)NCc1ccccc1Cl)n1nc(C)c2sc3ccccc3c2c1=O (stereo not given)	none (no result: HT1080-NT tox, MCF10A rereplic, SW480 rereplic, HT1080 IDH1KD tx)
COc1cccc(N2CCN(CC(=O)NC(=O)NC3CCCCC3)CC2)c1	none
CCOC(=O)C(C)(C)N(Cc1ccc(C)cc1)S(=O)(=O)c1ccc(Cl)c([N+](=O)[O-])c1	HT1080-NT tox inconclusive, MCF10A rereplic 11.6µM, SW480 rereplic inconclusive, HT1080 IDH1KD tx inconclusive
Cc1ccc(CNC(=O)C2CCCN2C(=O)Nc2ccccc2)cc1 (stereo not given)	MCF10A rereplic 0.65µM
CCC(Oc1ccccc1)C(=O)Nc1ccccc1C(=O)N1CCN(C)CC1 (stereo not given)	none
Cc1ccc(C(C)C)c(OCc2nn(CC(=O)c3ccc(OC(F)F)cc3)c3[n+]2CCCCC3)c1	HT1080-NT tox 14.6µM, HT1080 IDH1KD tx 18.4µM, KB-3-1 tox inconclusive
Cc1noc(/C=C/N(C)C)c1S(=O)(=O)N1CCCC(C(=O)Nc2ccccc2F)C1 (stereo not given)	MCF10A rereplic 23µM, SW480 rereplic inconclusive
CCOC(=O)Cc1csc(NC(=O)c2cc(-c3ccncc3)nc3ccccc23)n1	KB-V1 cytotox inconclusive, SW480 rereplic inconclusive
Cc1ccc(C)c(NC(=O)CN2C(=O)CSc3nc(C)cc(C)c32)c1	KB-3-1 tox inconclusive (no result: HT1080-NT tox, MCF10A rereplic, SW480 rereplic, HT1080 IDH1KD tx)
CCOC(=O)C(C)(C)NS(=O)(=O)c1ccc(Cl)c([N+](=O)[O-])c1	MCF10A rereplic inconclusive, KB-3-1 tox inconclusive
COCc1nnc(NC(=O)C2CCN(C(=O)c3ccccc3)CC2)s1	none (no result: HT1080-NT tox, MCF10A rereplic, SW480 rereplic, HT1080 IDH1KD tx)
COc1cccc(CN2C(=O)C(C)N(C(=O)c3c(F)cccc3F)c3ccccc32)c1 (stereo not given)	HT1080-NT tox inconclusive, MCF10A rereplic inconclusive, KB-3-1 tox inconclusive
Cn1c(N)cc(=O)n(Cc2ccccc2)c1=O	none
CC(=O)Nc1ccc(C(=O)OCC(=O)NCc2ccccc2)cc1	HT1080-NT tox inconclusive, MCF10A rereplic inconclusive, SW480 rereplic inconclusive, HT1080 IDH1KD tx 25.9µM, KB-3-1 tox inconclusive
Cc1ccccc1OCc1n(CC(=O)OC2CC(C)CCC2C(C)C)c2ccccc2[n+]1C (stereo not given)	HT1080-NT tox 16.4µM, MCF10A rereplic 1.84µM!, SW480 rereplic inconclusive, HT1080 IDH1KD tx 7.31µM, KB-3-1 tox inconclusive
O=C1CCC(C(=O)OCC(=O)N2N=C3/C(=C\c4ccccc4)CCCC3C2c2ccccc2)N1 (stereo not given)	none
O=C(CC(=O)Nc1cc(Cl)ccc1Cl)Nc1cc(Cl)ccc1Cl	MCF10A rereplic inconclusive, KB-V1 cytotox inconclusive
O=C1NC[C@@H](CCCCN2C[C@H](Cc3ccc(O)cc3)N(CC3CCCCC3)C(=O)C2=O)N(CCc2ccccc2)C1=O	KB-V1 cytotox inconclusive (no result: MCF10A rereplic, SW480 rereplic)
CC1(C)Cc2c(c(N3CCOCC3)nc3sc(C(=O)Nc4ccc(Cl)cc4)c(N)c23)CO1	MCF10A rereplic inconclusive, KB-V1 cytotox inconclusive, KB-3-1 tox 16µM!
CNc1nc(N2CCCN(C)CC2)nc2cc(OC)c(OC)cc12	none (no result: MCF10A rereplic, KB-V1 cytotox, SW480 rereplic, KB-3-1 tox)
Cc1ccc(NC(=O)C2CC(=O)N(C(C)c3ccccc3)C2)cc1 (stereo not given)	KB-V1 cytotox 18µM
CCc1ccc(OCC(=O)N2c3ccccc3CCc3ccccc32)cc1	MCF10A rereplic inconclusive, KB-V1 cytotox 18µM, SW480 rereplic inconclusive, KB-3-1 tox inconclusive
Cc1cc(/C=N/NC(=O)c2ccc(CN3CCOCC3)cc2)c(C)n1-c1ccccc1	KB-V1 cytotox 16µM
COc1ccc(S(=O)(=O)N2CCCCCC2)cc1C(=O)NCCOc1ccc(C)cc1	KB-V1 cytotox 9.2µM
COc1ccccc1NC(=S)N/N=C/c1ccc(O)cc1	KB-V1 cytotox 21µM, KB-3-1 tox inconclusive
COC(=O)c1c(NC(=O)c2ccccc2)sc(C(=O)c2ccccc2)c1C	HT1080-NT tox inconclusive, MCF10A rereplic 6.5µM, KB-V1 cytotox inconclusive, HT1080 IDH1KD tx inconclusive, KB-3-1 tox inconclusive
CCCNC(=O)c1cn(CC)c2cc(N3CCN(C)CC3)c(F)cc2c1=O	none
NS(=O)(=O)c1ccc(NC(=O)CN2CCN(c3ccc(F)cc3)CC2)cc1	none (no result: HT1080-NT tox, MCF10A rereplic, SW480 rereplic, HT1080 IDH1KD tx)
Cc1ccc(CONC(=O)c2cccc([N+](=O)[O-])c2)cc1	none
O=C(Nc1ccc2nc(-c3ccco3)c(-c3ccco3)nc2c1)N1CCCCCC1	MCF10A rereplic 18µM, KB-V1 cytotox inconclusive, SW480 rereplic inconclusive, HT1080 IDH1KD tx inconclusive
COc1cc(C(C)=O)ccc1OCC(=O)Nc1cc(C)on1	KB-V1 cytotox inconclusive
CCCCOc1cccc(-c2cc(C(=O)NNC(=S)NCC)c3ccccc3n2)c1	HT1080-NT tox inconclusive, KB-V1 cytotox 21µM, HT1080 IDH1KD tx inconclusive
Cc1ccc(-n2nnnc2C(Cl)(Cl)c2nnnn2-c2ccc(C)cc2)cc1	HT1080-NT tox inconclusive, KB-V1 cytotox inconclusive, HT1080 IDH1KD tx 5.6µM
Cc1ccccc1NC(=O)Cc1nnc(SCC(=O)NC2CCCC2)n1C	none
O=CNc1cc(-c2ccc(C(=O)NC3CC3)cc2)cn2c(-c3ccc(F)cc3)cnc12	HT1080-NT tox inconclusive, KB-V1 cytotox inconclusive, HT1080 IDH1KD tx 8.2µM (no result: MCF10A rereplic, SW480 rereplic)
O=C1CCC(C(=O)N2CCCC2)CN1Cc1cccc(C(F)(F)F)c1 (stereo not given)	none (no result: KB-V1 cytotox, KB-3-1 tox)
Nc1ccc(C(=O)N2N=C(c3ccccc3)CC2(O)C(F)(F)F)cc1 (stereo not given)	none
O=C(Nc1ccc(Br)cn1)c1cccc2ccccc12	HT1080-NT tox 2.9µM, MCF10A rereplic 4.1µM, KB-V1 cytotox 1µM, SW480 rereplic 3.3µM, HT1080 IDH1KD tx 5.8µM
[O-][n+]1c2ccccc2cc2ccccc21	MCF10A rereplic 18.4µM, SW480 rereplic 18.4µM
COc1ccc(-c2cc(C(F)(F)F)nc(NCc3cccs3)n2)cc1	HT1080-NT tox inconclusive, HT1080 IDH1KD tx inconclusive
